Structures are written as SMILES. About 83,000 compounds went through this panel and 20% of them were active in at least one assay; those are over-represented in the sample as a whole.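 Each cell line was grown in a 96-well plate and treated with one concentration of compound for 48 hours. Values below 10 were considered active.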 Unmarked numbers belong to inactive results. The source made the active and inactive calls.

This assay concerns NCI-H322M lung. The experiment in a line: NCI-60 one-dose screen, 48 h (100 = growth as untreated, 0 = no growth, -100 = all killed). The note with it: 10 µM. As to the method:
Growth inhibition of the NCI-H322M human Non-Small Cell Lung tumor cell line is measured as a screen for anti-cancer activity. Cells are grown in 96 well plates and exposed to the test compound for 48 hours. Compounds are tested at a single concentration, which is 10^-5 M for most compounds. The reported endpoint is percent growth (GI% or GIPRCNT), where numbers from 0 - 100% represent growth inhibition, and numbers from -100% - 0 represent cell death. For example, a value of 40 represents 60% growth inhibition. A value of 0 means no net growth occurred over the course of the experiment. A value of -40 indicates 40% of cells at the beginning of the experiment died by the end of the experiment. A value of -100 means all cells are dead at the end of the experiment.
NCI-60 Human Tumor Cell Lines Screen was performed using the standard one-dose NCI protocol, which is described in more detail at https://dtp.cancer.gov/discovery_development/nci-60/default.htm.
Compounds with GIPRCNT values below 10 were considered active. Activity score was based on GIPRCNT using the following formula: […]
Score is 0 for GIPRCNT values of 100 or above, 50 for GIPRCNT values of 0, and 100 for GIPRCNT values of -100.
For the molecule `C/C(=C\c1ccc(O)cc1O)c1ccc2ccc(O)cc2[o+]1`, the growth is 78.1%.

Regarding `COC(=O)c1c(C(=O)OC)c2n(c1C)[C@@H]([C@@H](C)[C@H]1CC[C@H]3[C@@H]4CCC5=CC(=O)CC[C@]5(C)[C@H]4CC[C@]13C)SC2`, the growth is 72.8%.

Take `Cc1ccc(S(=O)(=O)c2nc(-c3ccccc3)oc2S(=O)(=O)CC(=O)N2CCCC2)cc1`: the growth is 73.6%.

For `COC(=O)C[C@](O)(CCCC(C)(C)O)C(=O)O[C@H]1C(OC)=C[C@@]23CCC(=O)N2CCc2cc4c(cc2[C@@H]13)OCO4`, the growth is 112%.

`O=C1Nc2cc(Cl)ccc2/C1=C/c1cccc(OCc2ccccc2)c1`: the growth was 29.5%.

For the molecule `Clc1ccc2c(N/N=C/c3c[nH]c4ccc(Br)cc34)ccnc2c1`, the growth is -96.9% (active).

`Nc1nc2c(F)c(F)c(F)c(F)c2s1`: the growth was 103%.

For `O=C(N/N=C/c1ccc(B(O)O)o1)c1[nH]c2ccc(Br)cc2c1-c1ccccc1`, the growth is 61.2%.

Regarding `CC(=O)Nc1ccc(-c2cn(-c3cccc(C(=O)Nc4ccc(Cl)c(C(F)(F)F)c4)c3)nn2)cn1`, the growth is -18.7% (active).

Consider `OCc1[nH]nc2cc(Nc3ncc4ccc(Br)c(OC5CCC(O)CC5)c4n3)ccc12` (stereo not given), for which the growth was -17.9% (active).

Turning to `N#Cc1c(NC(=O)c2ccc(C(F)(F)F)cc2C(F)(F)F)sc2c1CCC(=O)C2`, the growth was 12.4%.

On to `COc1ccc(/C=C/C(=O)c2ccc(NC(=O)CN3C(=O)NC(C)(c4ccccc4)C3=O)cc2)cc1` (stereo not given), for which the growth was 105%.

In the case of `Cc1cc(=O)oc2cc(OCCCCOc3ccc(/C=C/C(=O)Nc4ccc(F)c(Cl)c4)cc3)ccc12`, the growth was 93.4%.

For the molecule `CN1CCO/C1=C(/NC(=O)c1ccc(Cl)cc1)[P+](c1ccccc1)(c1ccccc1)c1ccccc1`, the growth is 96.6%.

In the case of `CCOC(=O)c1c(CSc2ccccc2)n(C)c2cc(CN(C)C)c(O)c(CN(C)C)c12`, the growth is 47.7%.

`N#Cc1ccc(-c2nn(-c3ccc(C(=O)O)cc3)cc2CNc2cccc(Br)c2)cc1`: the growth was 85.5%.

For the molecule `O=C1NC(=NC23CC4CC(CC(C4)C2)C3)N/C1=C\c1ccc2ncsc2c1`, the growth is 4.94% (active).

Turning to `S=c1nc(-c2ccccc2)cc(-c2cc3ccccc3nc2Cl)[nH]1`, the growth was 98.5%.

Consider `O=C1Nc2cc(-c3ccc(NC(=O)c4cccs4)cc3)ccc2/C1=C/c1ccc[nH]1`, for which the growth is 99.3%.

For the molecule `CN1CCN(c2ccc(Nc3nc(NCCCNC(=O)c4ccc(Cl)cc4)c4sccc4n3)cc2)CC1`, the growth was 91.3%.

Take `O=C1Nc2ccc(Cl)cc2/C1=C/c1cccc(OCc2ccccn2)c1`: the growth was 40.1%.

Consider `O=C1Nc2cc(-c3ccc(NC(=O)c4cccc([N+](=O)[O-])c4)cc3)ccc2/C1=C/c1ccc[nH]1`, for which the growth was 102%.

On to `COC1=C[C@]23CCC(=O)N2CCc2cc4c(cc2[C@@H]3[C@@H]1OC(=O)CCCC(C)C)OCO4`, for which the growth was 108%.

Take `COc1ccc(CN2[C@@H](C(=O)NCc3ccc(C(=O)NO)cc3)Cc3c([nH]c4ccccc34)[C@@H]2C2CC2)cc1`: the growth is 42%.

For the molecule `Cc1cc2c(c(O)c1Br)-c1ncoc1C(=O)[C@]1(C)CC[C@H](C(C)C)[C@H]21`, the growth is 65.7%.

With `CC(=O)Nc1ccc(-n2cnc3cc(-c4ccc(O)cc4)ccc32)cc1C`, the growth is 74.9%.

Consider `O=C1NC(=NC23CC4CC(CC(C4)C2)C3)N/C1=C\c1ccc2ncoc2c1`, for which the growth is 3.73% (active).

As to `O=C(Cc1ccc2c(c1)CN(C1CCC(=O)NC1=O)C2=O)NCCc1ccccc1` (stereo not given), the growth was 22.5%.

For `Cc1ccc(F)cc1N/C=c1\s/c(=C(\C#N)C(=O)Nc2ccccc2)n(-c2ccccc2)c1=O`, the growth is 81.8%.

As for `Cc1cccc(-c2nc(Nc3ccccc3C(=O)O)c3ccccc3n2)c1`, the growth was 48.7%.

Take `C=C[C@@]12CN3CC[C@]1(O)[C@@](C(=O)OC)(CO2)c1[nH]c2ccccc2c1C3`: the growth is 93.7%.

Take `COc1ccsc1/C=N/NC(=O)c1[nH]c2ccc(Br)cc2c1-c1ccccc1`: the growth was 34.3%.

As for `O=C(Nc1cccc([N+](=O)[O-])c1)Nc1cccc([N+](=O)[O-])c1`, the growth is 89.2%.

Consider `CC(=O)Nc1nc(-c2ccc(N3CCN(C)CC3)c(NS(=O)(=O)c3ccc(C(F)(F)F)cc3)c2)cs1`, for which the growth is 88.2%.

As for `CC(C)c1ccc(C(=O)Nc2sc3c(c2C(N)=O)CCC(=O)C3=O)cc1`, the growth is 104%.

Regarding `CN1CCN(c2ccc(Nc3nc(N4CCN(S(=O)(=O)c5ccc(F)cc5)CC4)c4sccc4n3)cc2)CC1`, the growth was -88% (active).

Regarding `O=C(CSc1nnc(-c2c[nH]c3ccccc23)n1-c1ccccc1)Nc1ccc(C(=O)/C=C/c2ccc(Br)cc2)cc1`, the growth is 92.1%.

Consider `Nc1nc(-c2ccccc2)cc(-c2cc3ccccc3nc2Cl)n1`, for which the growth was 96.7%.

On to `O=C(Nc1ccncc1)c1ccc(-n2c(=O)[nH]c3ccccc3c2=O)cc1`, for which the growth was 97.6%.

In the case of `O=C(CNc1nc(-c2ccccc2)cs1)Nc1ccc(Br)cc1`, the growth is -99.5% (active).

These data come from PubChem BioAssay (NCI).
